Bioassay records: PubChem BioAssay, Broad Institute
The list is a sample of the results.
aSyn 5UTR act: Activators working through SNCA 5'UTR binding (MLPCN) | alpha-synuclein 5'UTR reporter, activators screen | activity score, % (tested at 7.5 µM), hits read low | 300,000 compounds, 7.1% hits; in the data active = activity score below about -60%
Starred values were filed as active, the others as inactive.

SMILES	aSyn 5UTR act
O=C(Nc1nc2cc3c(cc2s1)OCO3)c1ccco1	79.8
N#Cc1ccccc1NC(=O)CSc1nccn1CCc1ccccc1	-149.4*
CC(=O)N(C)C1=C(N2CCOCC2)C(=O)c2ccccc2C1=O	76.2
Fc1ccccc1CSc1nc2ncc(Br)cc2[nH]1	-126.8*
O=C1/C(=C\c2ccccc2)CCc2c1[nH]c1ccccc21	-121.5*
COc1cccc(CN(C)C(=O)CCc2nnc(-c3ccsc3)o2)c1	-79.7*
CC1c2cc3c(cc2CCN1C(=O)c1cccc(F)c1)OCCCO3 (configuration not stated)	-69.4*
CCOc1ccc(NC(=O)c2csc3c2CCCC3)cc1	-203.8*
CC(=O)Oc1ccc(C(=O)Nc2nnc(C)s2)cc1	-63.3*
c1ccc(CN2CCN(C3=Nc4cccc5cccc3c45)CC2)cc1	-101.4*
COc1ccc(NC(=O)c2csc3c2CCCC3)cc1	-193.4*
CC1(C(=O)Nc2nc3ccccc3s2)CC1(Br)Br (configuration not stated)	-117.9*
Cn1c(C(=O)NC2CCCCC2)cc2sccc21	-147.4*
Clc1ccc2[nH]c3c(NCCCN4CCOCC4)ncnc3c2c1	-62.4*
COc1ccc(-n2cccc2/C=C2/NC(=O)N(c3cccc(Cl)c3)C2=O)cc1	-143.2*
COc1ccc(/C=C(\CC(=O)O)c2nc3ccccc3o2)cc1	-108.9*
COc1ccccc1/C=C/C=N/NC(=O)c1cnccn1	-69.5*
O=C(/C=C/c1cccc(Br)c1)c1ccc2c(c1)OCO2	-72.0*
N#Cc1ccsc1NC(=O)COC(=O)c1cc2ccccc2cc1O	-178.1*
Oc1ccccc1-c1cc(-c2ccccc2)no1	-132.9*
CCCCc1ccc(-c2nc(N)n[nH]2)cc1	-99.7*
COc1ccc(C(=O)NCCC2=CCCCC2)cc1	57.0
Cc1cccc(NC(=O)Nc2ccc([N+](=O)[O-])cc2)n1	-97.2*
Cc1cccc(NC(=O)Nc2cccc(F)c2)n1	-118.8*
CCN(CC)C(=N)/C(C#N)=N/Nc1ccccc1	-80.9*
SMILES	aSyn 5UTR act
O=C(Nc1ccccc1)Nc1ccccc1Br	-93.6*
O=C(Nc1cccc(F)c1)c1ccc(-c2ccccc2Cl)o1	-172.6*
Cc1[nH]n(-c2ccccc2)c(=O)c1/C=C1/C=c2ccccc2=N1	-68.7*
Cc1ccc(-c2cc(C(=O)N3CCOCC3)no2)cc1	66.9
Cc1ccc2sc(N(CCCN(C)C)C(=O)c3ccc(S(=O)(=O)N(C)Cc4ccccc4)cc3)nc2c1C	-72.8*
N#Cc1ccccc1CSc1nnc(-c2ccncc2)o1	-113.8*
COc1ccc(-c2nnc(SCc3ccccc3)n2N)cc1	-142.4*
COc1ccc(NC(=O)Nc2ccccc2F)c([N+](=O)[O-])c1	-139.4*
Cc1ccccc1-c1cc(-c2ccccc2O)on1	-216.4*
CCCOc1ccc(-c2nc(-c3ccc(N)cc3)cs2)cc1	-122.8*
Cc1nc(NC(=O)c2cccc(-c3cc4ccccc4oc3=O)c2)ccc1Br	-81.4*
O=c1cc(NCCc2ccccc2)c2ccccc2o1	-130.4*
Brc1ccc(-c2nc3ccccc3s2)s1	-114.5*
Cc1cccc(OCCCn2c(=O)sc3ccccc32)c1	-90.0*
Cc1ccc(-c2cn(-c3ccccc3)c(SCC(=O)NC3CCS(=O)(=O)C3)n2)cc1C (configuration not stated)	-143.5*
O=C(Nc1ccc(Cl)c(S(=O)(=O)N2CCOCC2)c1)c1ccc2c(c1)OCCO2	-64.9*
CC(C)OC(=O)c1ccc(NC(=O)c2ccccc2)cc1	-78.3*
CCCCCCCCCn1c2c(c(=N)c3c1CCC3)CCC2	85.7
O=[N+]([O-])c1ccc(NNC(=S)Nc2ccc(F)cc2)cc1	-157.2*
CC(C)Cc1cc(C(=O)NCc2cccs2)no1	-164.4*
O=C(Cc1ccc(Br)cc1)N1CCCCCC1	-176.3*
O=C(Nc1cc2cc([N+](=O)[O-])ccc2oc1=O)c1cccs1	-75.9*
O=C(Nc1ccc(CN2CCOCC2)cc1)c1ccc(Br)o1	-103.8*
COc1ccc(NC(=O)c2ccc([N+](=O)[O-])o2)cc1	-319.6*
COc1ccc(-c2c(C)nc3c(-c4ccccn4)cnn3c2N)cc1	-180.9*
SMILES	aSyn 5UTR act
C/C(=N\Nc1nc2c(s1)CCCC2)c1ccc(Cl)cc1	-100.0*
CCCCN1CCc2c([nH]c3ccccc23)C1=O	-127.6*
COc1ccccc1NC(=O)Nc1ccc2c(c1)nnn2C	-96.4*
Cc1[nH]n(-c2ccccc2)c(=O)c1/C=N/Nc1nncc(-c2ccccc2)n1	91.2
Brc1ccc(Cn2c(-c3cncs3)nc3ccccc32)cc1	-111.7*
O=C(Nc1nc2c(F)cc(F)cc2s1)c1ccccn1	73.1
N#C/C(=C\c1c[nH]c2ccccc12)C(=O)NCC1CCCO1 (configuration not stated)	-72.8*
CN(C)c1ccc(NC(=S)NCC2CCCO2)cc1 (configuration not stated)	-101.0*
Cc1ccc2nc(NC(=O)CSCC(=O)OCC(=O)c3ccc(Br)cc3)sc2c1	82.9
COC(=O)Cn1ncc2c(C)n(Cc3ccccc3)c(C)c2c1=O	-122.7*
Cc1ccccc1/C=C\c1nc2ccccc2c(=O)[nH]1	-142.2*
Cc1ccc(NC(=S)Nc2cc(C)on2)cc1	-71.3*
O=C(NCC1OCCc2ccccc21)c1ccc(NC(=O)c2ccc(Cl)cc2)cc1 (configuration not stated)	79.4
CCOc1cccc2cc(C(=O)NCCC3=CCCCC3)c(=O)oc12	-95.0*
O=C(N[C@@H](Cc1c[nH]c2ccccc12)C(=O)NC1CC1)c1ccccc1Cl	-159.9*
CCOC(=O)c1cn[nH]c1NC(=S)Nc1ccc(Cl)cc1	-66.3*
O=C(Nc1nnc(CCc2ccccc2)s1)c1cccc(F)c1	-102.5*
CC1CCC(NC(=O)c2ccc3snnc3c2)CC1 (configuration not stated)	-86.5*
COc1ccccc1-c1cc(C(=O)NC2CCN(C)CC2)c2ccc(Cl)c(C)c2n1	101.3
Oc1ccc(-c2cn3ccccc3n2)cc1O	-123.8*
COc1cccc(NC(=O)c2ccc(OC(F)(F)F)cc2)c1	-153.2*
CC(C)OC(=O)Nc1ccc2c(c1)N(C(=O)N1CCN(C)CC1)c1ccccc1CC2	-62.2*
O=C(N/N=C/c1ccc(Cl)cc1Cl)c1cccc(F)c1	-212.5*
Cc1cc(OCCN2CCOCC2)ccc1[N+](=O)[O-]	-80.2*
Cc1cccc(NC(=O)CSc2nccn2Cc2ccco2)c1	-88.9*
SMILES	aSyn 5UTR act
CC(C)c1ccc(NC(=O)[C@H](Cc2c[nH]c3ccccc23)NC(=O)[C@@H]2Cc3ccccc3CN2)cc1	61.4
COc1cccc(CNC(=O)CCC2CCCN(C(=O)c3cc4ccccc4o3)C2)c1 (configuration not stated)	-77.5*
O=S(=O)(Cc1cc(-c2ccc(Cl)cc2)no1)c1ccccc1	-173.0*
O=C(Nc1ccccc1)c1ccc(COc2ccccc2)cc1	-109.2*
COc1ccc(Oc2c(C)oc3cc(OC(=O)N4CCOCC4)ccc3c2=O)cc1	56.2
COc1ccc(NC(=O)Nc2cccs2)cc1OC	-81.6*
